The nature of assay [1]: qHTS assay for small molecule agonists of the p53 signaling pathway (AID 651631; calls by dose curve; further: nearly all actives have a fitted effect of over 15% in size; further: potency means the concentration at half of the fitted maximal effect). The method, boiled down:
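HCT-116 cells carrying a stable p53 response element–beta-lactamase reporter were plated, rested 5 h at 37 °C, then exposed to compound in DMSO for 16 h at 37 °C; reporter activity was read as FRET substrate fluorescence after 2 h at room temperature.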
In general terms: qHTS replaces the single test concentration by a dilution series.

A short description of assay [2]: qHTS assay for small molecule agonists of the p53 signaling pathway - cell viability (AID 651633; calls by dose curve; further: nearly all actives have a fitted effect of over 30% in size; further: potency means the concentration at half of the fitted maximal effect). A digest of the protocol: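 p53RE-bla cells were treated with compound for 16 hours at 37 C. Cytotoxicity was then measured as CellTiter-Glo luminescence after 30 min at room temperature.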
Assay [3] in a line: qHTS assay for small molecules that induce genotoxicity in human embryonic kidney cells expressing luciferase-tagged ATAD5 - cell viability (AID 651634; calls by dose curve; further: nearly all actives have a fitted effect of over 25% in size; further: potency means the concentration at half of the fitted maximal effect). The method, boiled down:
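Live-cell protease activity (CellTiter-Fluor, fluorescence) indicates viability. HEK293T cells with luciferase-tagged ATAD5; 15.5 hr compound treatment at 37C.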

The nature of assay [4]: qHTS assay to test for compound auto fluorescence at 590 nm (red) in HepG2 cells (AID 720674). The method, boiled down:
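Fluorescence at 590 nm emission following 540 nm excitation was recorded from HepG2 wells one hour after compound transfer, with DMSO-only wells as vehicle and Rose Bengal sodium equivalency as the scale.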

Assay [5] is described as follows: qHTS assay to test for compound auto fluorescence at 535 nm (green) in HepG2 cells (AID 720675).
The nature of assay [6]: qHTS assay to test for compound auto fluorescence at 590 nm (red) in HEK293 cells (AID 720679). The method, boiled down: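 Red autofluorescence, HEK293 cells: 2,000 cells/well; attach 4-5 hr 37C; add 23 nL cpd or DMSO; incubate o/n 37C 5% CO2; read Ex540/Em590; Rose Bengal sodium reference.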
Assay [7] in a line: qHTS assay for small molecules that induce genotoxicity in human embryonic kidney cells expressing luciferase-tagged ATAD5 (AID 651632). Further: nearly all actives have a fitted effect of over 15% in size. The method, boiled down:
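Genotoxicity read-out via ATAD5-luciferase: HEK293T cells, 16 hr compound incubation at 37C, Amplite detection.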

Assay [8] is described as follows: qHTS assay for small molecule disruptors of the mitochondrial membrane potential - cell viability (AID 720634; calls by dose curve; further: nearly all actives have a fitted effect of over 20% in size; further: potency means the concentration at half of the fitted maximal effect). A digest of the protocol: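 Human hepatoma HepG2 cells were treated for 1 hr with test chemicals, then given m-MPI dye and CellTiter-Glo. Cell viability reflects luminescence proportional to cellular ATP.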
Assay [9] in a line: qHTS assay for small molecule disruptors of the mitochondrial membrane potential (AID 720635). Further: potency means the concentration at half of the fitted maximal effect. The method, boiled down: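 HepG2 cells exposed to compound 1 hr at 37C, then Mito-MPS dye 30 min. Ratio read of aggregate (540/590 nm) versus monomer (490/535 nm) fluorescence.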
Assay [10] can be described thus: qHTS assay to test for compound auto fluorescence at 460 nm (blue) in HEK293 cells (AID 720678). The method, boiled down:
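Intrinsic compound fluorescence is recorded in live HEK293 cultures after overnight incubation at 37C, 5% CO2, using excitation 405 nm and emission 460 nm. Values are referenced to triamterene.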

Structures are written as SMILES. Several values for one entry are separate records, joined by “and”; a condition that tells them apart may be missing. Equal values may be shown once. Inconclusive results are not listed. Some structures have more than one record in an assay (separate samples or runs), and their calls can disagree. Activity calls are given as the source filed them. Unless noted, the call rests on the fitted dose curve; in most records, active means well fitted curve in the direction sought with a large enough effect in the repeat runs; inconclusive means weak or mixed curves; inactive means no such curve, though single readings can be large; an effect the other way counts as inactive or inconclusive.
On the % scale 0 is the no-effect control and ±100 the full control effect.

As to `C=C(C)C1CC=C(C)CC1` (centres undefined), the Potency result in [1], in assay [2], in assay [3], in assay [4], in assay [5] and in [6] was “inactive” in each case.

Consider `Cn1cnc([N+](=O)[O-])c1Sc1ncnc2nc[nH]c12`, for which the Potency in assay [1] is 24.2 µM (active); in assay [2], 680 nM (active); in assay [9], 23.7 µM (active). Also, the Potency entry in assay [7], in assay [8], in assay [4], in assay [5] and in assay [6] was “inactive” each time. For the same molecule, the outcome in assay [10] was inactive.

As to `CNCCCC12CCC(c3ccccc31)c1ccccc12`, the Potency entry in assay [1], in [7], in assay [3], in assay [8], in assay [4] and in assay [5] was “inactive” in each case. In assay [6], the Potency entry was “inactive”. The molecule was classed as inactive in assay [10].

With `CC(=O)C1(C)CC2=C(CCCC2(C)C)CC1C` (centres undefined), the Potency entry in [1], in [7], in assay [2], in assay [3], in assay [4] and in assay [5] was “inactive” in each case. For the same molecule, the Potency result in assay [6] is “inactive”. Further, the result in [10] was inactive.

Regarding `O=C(/C=C/c1ccccc1)OCc1ccccc1`, the Potency entry in assay [1], in assay [7], in assay [2], in assay [3], in assay [4] and in [5] was “inactive” in each case. Also, the Potency entry in [6] was “inactive”.

In the case of `c1ccc2c(c1)Oc1ccccc1S2`, the Potency entry in assay [1], in assay [2], in [3], in assay [8], in assay [4] and in assay [5] was “inactive” throughout. Also, the Potency result in [6] was “inactive”. Also, the outcome in assay [10] was inactive.

Turning to `CCOCCOCCO`, the Potency entry in [1], in assay [2], in assay [3], in assay [8], in [4] and in assay [5] was “inactive” in each case. In addition, the Potency result in assay [6] was “inactive”. Also, the outcome in [10] was inactive.

As to `Nc1ncnc2nc[nH]c12`, the Potency result in assay [1], in assay [2], in [3], in assay [8], in assay [4] and in [5] was “inactive” each time. Further, the Potency entry in [6] is “inactive”. In addition, the call in assay [10] was inactive.

With `OC(CCl)CCl`, the Potency entry in assay [1], in assay [2], in [3], in assay [8], in assay [4] and in [5] was “inactive” each time. Moreover, the Potency result in assay [6] is “inactive”.

For the molecule `COc1ccc(OC)c(C(O)CNC(=O)CN)c1` (centres undefined), the Potency entry in assay [1], in assay [2], in assay [3], in assay [8], in assay [9] and in [4] was “inactive” in each case. Further, the Potency result in assay [5] and in [6] was “inactive” throughout. In addition, the molecule was classed as inactive in [10].

As to `CCCCOCCOCCO`, the Potency result in assay [1], in assay [2], in assay [3], in [8], in assay [9] and in [4] was “inactive” throughout. The Potency result in assay [5] and in assay [6] was “inactive” each time. Moreover, in assay [10], the molecule was called inactive.

On to `OCCO`, for which the Potency entry in assay [1], in assay [2], in assay [3], in assay [8], in assay [9] and in assay [4] was “inactive” throughout. In addition, the Potency result in [5] and in [6] was “inactive” throughout. Also, the call in [10] was inactive.

For `CC(=O)Oc1ccccc1C(=O)Nc1ncc([N+](=O)[O-])s1`, the Potency in assay [1] is 5.96 µM (active); in assay [2], 9.44 µM (active) and inactive; in assay [3], 18.8 µM (active) and 22.1 µM (active); in assay [8], 0.556 µM (active); in assay [9] it was 1.5 µM (active) and 351 nM (active). The Potency result in assay [4], in assay [5] and in assay [6] was “inactive” in each case.

For the molecule `Cc1[nH]c(=O)c(C#N)cc1-c1ccncc1`, the Potency result in [1], in assay [2], in assay [3], in [8], in assay [4] and in [5] was “inactive” in each case. Further, the Potency entry in assay [6] was “inactive”.

Consider `O=CCc1ccccc1`, for which the Potency result in assay [1], in [2], in [3], in assay [8], in [4] and in assay [5] was “inactive” each time. Also, the Potency result in [6] was “inactive”. The Potency result in assay [9] was “inactive and 54.5 µM (active)”.

With `O=C(OCc1ccccc1)c1ccccc1O`, the Potency entry in assay [1], in [2], in [8], in assay [4], in assay [5] and in [6] was “inactive” each time. For the same molecule, the Potency in assay [9] was 61.1 µM (active). In assay [10], the molecule was classed as inactive.

As to `Nc1ccc(S(=O)(=O)Nc2cnc3ccccc3n2)cc1`, the Potency entry in [1], in assay [2], in assay [3], in assay [8], in assay [9] and in assay [4] was “inactive” each time. Further, the Potency result in assay [5] and in [6] was “inactive” each time. The molecule was called inactive in [10].

With `CCOC(=O)C(C#N)=C(c1ccccc1)c1ccccc1`, the Potency result in assay [1], in [2], in assay [3], in assay [4], in assay [5] and in assay [6] was “inactive” throughout. In addition, the result in [10] was inactive.

With `Cc1cccc(C(=O)O)c1`, the Potency result in assay [1], in [2], in assay [3], in assay [8], in [9] and in assay [4] was “inactive” in each case. For the same molecule, the Potency entry in assay [5] and in assay [6] was “inactive” throughout. The molecule was called inactive in assay [10].

With `C#C[C@]1(O)CC[C@H]2[C@@H]3CCC4=Cc5oncc5C[C@]4(C)[C@H]3CC[C@@]21C`, the Potency result in assay [1], in assay [7], in [2], in assay [3], in assay [4] and in assay [5] was “inactive” in each case. Further, the Potency entry in assay [6] was “inactive”. In addition, in assay [10], the call was inactive.

Regarding `CN(C)c1nc(N(C)C)nc(N(C)C)n1`, the Potency result in [1], in [2], in [3], in assay [8] and in assay [9] was “inactive” in each case. Also, in assay [4], the fluorescence, relative to Rose Bengal was 0.105% [at 18.6 µM] (inactive) and 0.0838% [at 3.72 µM] (inactive). In addition, the fluorescence, % of fluorescein control in assay [5] was -0.0062% [at 18.6 µM] (inactive) and 0.0151% [at 3.72 µM] (inactive). Moreover, the fluorescence, % of triamterene in assay [10] was 0.0425% [at 18.6 µM] (inactive) and 0.0657% [at 3.72 µM] (inactive). Also, in [6], the fluorescence, % of fluorescent control is 0.0163% [at 18.6 µM] (inactive) and 0.505% [at 3.72 µM] (inactive).

On to `CCC(C)OC(=O)c1ccc(O)cc1` (centres undefined), for which the Potency entry in assay [1], in [2], in assay [3], in [4], in [5] and in assay [6] was “inactive” throughout. Also, the Potency in assay [9] was 24.5 µM (active) and 17.2 µM (active). Further, the result in assay [10] was inactive.

As for `NNc1ccc(C(=O)O)cc1`, the Potency entry in assay [1], in assay [2], in [3], in assay [8], in assay [4] and in [5] was “inactive” throughout. Also, in assay [6], the Potency result is “inactive”. Further, the call in assay [10] was inactive.

Take `c1cc(-c2ccncc2)ccn1`: the Potency result in assay [1], in assay [2], in assay [3], in assay [8], in assay [4] and in assay [5] was “inactive” each time. Further, the Potency result in assay [6] was “inactive”.

As to `CCCCOCCOCCOCCO`, the Potency entry in [1], in assay [2], in assay [3], in assay [4], in [5] and in [6] was “inactive” each time. Also, in assay [10], the result was inactive.
